# Assay outcomes deposited in PubChem BioAssay by National Center for Advancing Translational Sciences (NCATS).
# TDP1 block: qHTS Assay for Inhibitors of Tyrosyl-DNA Phosphodiesterase (TDP1) | Tyrosyl-DNA phosphodiesterase 1 (Homo sapiens), Q9NUW8 | recombinant TDP1, AlphaScreen DNA substrate cleavage | Potency, µM (doses to about 130 µM), most hits filed as inhibitors | 350,000 compounds, 0.28% hits; note: nearly all actives have a fitted effect of over 40% in size
#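 Compounds were preincubated with Tdp1 (1 nM final) for 15 min at room temperature before substrate (15 nM final) started a 5 min reaction; beads (10 ug/ml final) were then added for 10 min before AlphaScreen detection.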
# VDR inhibitor: Inhibitors of the vitamin D receptor (VDR): qHTS | Vitamin D3 receptor (Homo sapiens), P11473 | VDR-SRC2-3 peptide fluorescence polarization, 2 h | Potency, µM, most hits filed as inhibitors | 400,000 compounds, 0.93% hits | AID 504847, 2011
#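 After 23 nl compound addition and a short centrifugation, plates sat for 2 hours at ambient temperature; polarization of fluorescence then indicated loss of VDR binding to peptide SRC2-3.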
# KAT2A inh: qHTS Assay for Inhibitors of GCN5L2 | Histone acetyltransferase KAT2A (Homo sapiens), Q92830 | GCN5L2 HAT assay, ThioGlo1 CoA-SH fluorescence | Potency, µM (top dose mostly 58.9 µM), usual class: inhibitors | 390,000 compounds, 0.21% hits
# Target sequence (Q92830 whole entry, looked up): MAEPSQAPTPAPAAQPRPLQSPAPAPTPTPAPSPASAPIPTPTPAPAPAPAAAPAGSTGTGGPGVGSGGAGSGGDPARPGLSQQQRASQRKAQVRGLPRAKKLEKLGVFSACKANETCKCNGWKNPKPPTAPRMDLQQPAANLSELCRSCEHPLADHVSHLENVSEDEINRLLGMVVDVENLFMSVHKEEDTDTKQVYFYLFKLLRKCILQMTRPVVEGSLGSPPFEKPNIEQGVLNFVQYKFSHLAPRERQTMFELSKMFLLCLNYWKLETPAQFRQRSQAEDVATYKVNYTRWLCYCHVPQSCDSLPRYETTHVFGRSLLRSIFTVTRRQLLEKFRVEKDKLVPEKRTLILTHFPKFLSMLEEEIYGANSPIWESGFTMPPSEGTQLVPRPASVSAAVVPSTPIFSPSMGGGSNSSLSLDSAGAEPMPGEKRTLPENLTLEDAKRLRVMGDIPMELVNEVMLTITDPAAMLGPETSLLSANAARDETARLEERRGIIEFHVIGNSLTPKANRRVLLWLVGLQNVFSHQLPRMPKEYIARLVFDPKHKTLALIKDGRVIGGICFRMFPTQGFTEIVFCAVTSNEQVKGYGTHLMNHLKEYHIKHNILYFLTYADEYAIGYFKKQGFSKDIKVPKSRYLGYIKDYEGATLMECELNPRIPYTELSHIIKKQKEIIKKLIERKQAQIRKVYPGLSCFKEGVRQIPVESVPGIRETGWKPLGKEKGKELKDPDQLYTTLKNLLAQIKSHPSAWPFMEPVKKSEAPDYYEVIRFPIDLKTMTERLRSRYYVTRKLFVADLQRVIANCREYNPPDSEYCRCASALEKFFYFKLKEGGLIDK
#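 Enzyme at 20nM final was mixed with library compounds for 15 min at room temperature. Peptide H3(1-25) at 75uM, acetyl-CoA at 70uM and ThioGlo1 at 50uM were then added. Plates were read immediately and after 20 min (Ex340nm/Em540nm).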
# PLK1 PBD inh: qHTS for Inhibitors of PLK1-PDB (polo-like kinase 1 - polo-box domain): Primary Screen | Serine/threonine-protein kinase PLK1 (Homo sapiens), P53350 | Plk1 PBD binding of FITC phosphopeptide, fluorescence polarization | Potency, µM, actives largely listed as inhibitors | 360,000 compounds, 2.8% hits | AID 720504, 2013; note: series mostly up to about 57 µM; nearly all actives have a fitted effect of over 65% in size
# TDP1 cell CPT: qHTS for Inhibitors of human tyrosyl-DNA phosphodiesterase 1 (TDP1): qHTS in cells in presence of CPT | chicken DT40 Tdp1-/-;hTDP1 cells + 20 nM CPT, ATP luminescence, 48 h | AID 686979, 2013 | 420,000 compounds, 12% hits | Potency, µM (titrated, usually from 46.2 µM), hits mostly inhibitors; note: nearly all actives have a fitted effect of over 55% in size
#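 Chicken DT40 Tdp1-/- cells complemented with human TDP1, 400 cells/well, exposed to compounds plus 20 nM camptothecin for at least 48 h at 37 C; viability read as ATP content by CellTiter-Glo luminescence.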
# DT40 TDP1 no CPT: qHTS for Inhibitors of human tyrosyl-DNA phosphodiesterase 1 (TDP1): qHTS in cells in absence of CPT; DT40 Tdp1-/- hTDP1 cells, no CPT, ATP luminescence, 48 h; Potency, µM (series often up to 46.2 µM), usual class: inhibitors; 420,000 compounds, 15% hits; AID 686978, 2013; note: nearly all actives have a fitted effect of over 55% in size
#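 No-CPT arm: Tdp1-/-;hTDP1 DT40 cells (400/well) plus compounds, incubated ≥48 hr at 37 °C. Readout CellTiter-Glo luminescence.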
# Hits are given with their value; n = inactive; u = inconclusive; x = not tested or not shown; ! = a repeat was not active; [ ] = remark or other dose. Most compounds without a hit are left out; they make up all but 18% or so of the library. Calls come from the whole dose curve; as a rule, active = well fitted curve in the direction sought with a large enough effect; inconclusive = small, poorly fitted or top-dose-only effect, or another doubt; inactive = no such curve, though single readings can be large; an effect the other way counts as inactive or inconclusive.
SMILES,TDP1 block,VDR inhibitor,KAT2A inh,PLK1 PBD inh,TDP1 cell CPT,DT40 TDP1 no CPT
COc1cc(-c2noc(C)c2C(=O)NCCCN2CCOCC2)cc(OC)c1OC,n,n,n,n,n,n
O=C(Nc1ncccc1O)C1CCN(S(=O)(=O)c2ccc3ccccc3c2)CC1,n,n,n,n,n,n
CCOC(=O)c1cc2c(=O)n3ccccc3nc2n(Cc2ccco2)c1=NC(=O)c1cccc(C)c1,n,n,n,x,23.1µM,u
C/C(=N\Nc1cc(N2CCOCC2)nc(C)n1)c1cccc([N+](=O)[O-])c1,n,n,n,n,16µM,10µM
CC(C)C[C@@H](CN1CCCC1CN1C(=S)NC[C@@H]1Cc1ccccc1)N1C[C@H](Cc2ccc(O)cc2)N(CC2CCCCC2)C1=S (stereo partly specified),x,x,x,n,u,18.4µM
COc1cc(-c2cc(OC)c3c(C)oc(C)c3c(=O)c2)ccc1OC(=O)c1ccccc1Cl,n,n,n,x,5.8µM,4.6µM
O=C(Nc1ccccc1F)c1ccc([N+](=O)[O-])s1,n,n,n,n,21µM,21µM
O=C(Nc1ccc(OC(F)(F)F)cc1)Nc1cccnc1,n,n,n,n,u,u
COc1c(C(O)CC(C)C)ccc2c1C(=O)OCc1cc(C)cc(O)c1O2 (stereo unspecified),n,n,n,n,u,18.4µM
CN(C(=O)COC(=O)c1ccc2ccccc2n1)c1ccccc1,n,n,n,n,n,n
COc1ccc(/C=C2\N=C(C)N(c3ccc4ccccc4c3)C2=O)cc1OC,n,n,n,n,u,5.8µM
COCCn1c(=O)c(-c2cccc(C#N)c2)nc2cnc(OCc3ccccc3)nc21,x,n,n,x,n,n
Cc1cc(C=O)c(C)n1-c1ccc(N2CCOCC2)c([N+](=O)[O-])c1,n,n,n,n,u,u
O=C(CCS(=O)(=O)c1ccccc1)Nc1ccc(Cl)cn1,n,n,n,n,n,n
O=C(NCc1cccnc1)/C(=C/c1ccc(Cl)cc1)NC(=O)c1ccccc1,n,n,n,n,23µM,n
COc1ccccc1C(c1nnnn1C(C)(C)C)N1CCCCCC1 (stereo unspecified),n,u,n,n,20.6µM,18.4µM
COc1ccccc1NS(=O)(=O)c1cccc(NC(=O)C2CC2)c1,n,n,n,n,u,n
CC(C(=O)NCCSCc1cccc(Cl)c1)N(c1ccccc1)S(C)(=O)=O (stereo unspecified),x,n,n,n,21µM!,13µM!
Cc1ccccc1-c1cc2nc(NCCN3CCNC3=O)n(C)c(=O)c2s1,x,x,x,n,u,u
CCc1nc(C)cn1S(=O)(=O)c1cc(C)c(OC)c(C)c1C,n,n,n,n,8.2µM,10µM
COc1ccc(C(NC(C)=O)c2ccc3cccnc3c2O)cc1OC (stereo unspecified),x,x,x,x,6.3µM,6.3µM
Cc1cccc(-c2nc(CCNC(=O)c3ccc(Br)o3)cs2)c1,n,n,n,x,u,u
Cc1ccc(S(=O)(=O)c2nc(/C=C/c3ccccc3)oc2N2CCC(C(N)=O)CC2)cc1,x,x,x,n,u,u
NC(=O)C1CCN(C(=O)CCC(=O)N2CCOc3ccc(Cl)cc32)CC1,x,n,n,n,n,n
O=c1cc(CSc2ncn[nH]2)[nH]c2c(Cl)cccc12,n,n,n,x,u,u
SMILES,TDP1 block,VDR inhibitor,KAT2A inh,PLK1 PBD inh,TDP1 cell CPT,DT40 TDP1 no CPT
O=C1NN=C(c2ccccc2)C1Cc1ccccc1 (stereo unspecified),x,n,x,n,n,n
O=C(Nc1cccc(S(=O)(=O)N2CCCC2)c1)c1ccc2c(=O)n3c(nc2c1)CCCCC3,n,n,n,n,15µM,16µM
CCN1C(=O)[C@H]2[C@@H](c3ccc(SC4CCCCC4)c(OC)c3)N3CCCC[C@@]3(C(=O)OC)[C@H]2C1=O,n,n,n,n,u,23µM
N#Cc1c(NC(=O)c2cnccn2)sc2c1CCCC2,x,n,n,27µM,9.2µM,12µM
COc1ccc(C2CC(C(F)(F)F)n3nc(C(=O)NCc4c(C)nn(C)c4C)c(Cl)c3N2)cc1 (stereo unspecified),n,n,n,n,1.3µM,5.2µM
CC(C)NC(=S)NC(=O)/C=C/c1ccc(F)cc1,n,n,n,n,21µM,15µM
CNCCCC1Sc2ccccc2Oc2ccccc21 (stereo unspecified),n,n,n,n,u,15µM
CCOc1cc(N2CCOCC2)c(OCC)cc1NS(=O)(=O)c1ccc(Cl)s1,u,n,n,n,4.6µM,2.9µM
COc1ccc(Cc2c3cc(OC)c(OC)cc3cc[n+]2C)cc1OC,x,n,n,u,n,n
Cc1csc(CNc2ncnc3ccc(-c4ccco4)cc23)c1,x,x,n,x,x,x
